# Hedgehog inh = Hedgehog pathway signaling inhibitors, primary screen, luminescence, Shh-LIGHT2 cells, Gli-luciferase | Shh-LIGHT2 Gli-luciferase reporter, 30 h | inhibition, % (test concentration not listed) | actives 2.1% (n = 22,000) | AID 2313, 2010;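 active = mean inhibition across valid replicates above about 65%, limit read from the data; inconclusive = mean under the limit, yet half or more replicates past it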;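 note: pathway switched on by Shh-conditioned medium diluted 1 in 25 in low serum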
# PD-1 reversal = activators reversing PD-1 mediated T-cell inhibition, primary screen, luminescence, primary human CD4 T cells, PD-L1 beads. CellTiter-Glo 96 h. activation, % (concentration not given with the values). 29,000 tested, under 10 active. AID 2316, 2010; call rule not given here
# NOMO-1 viab = NOMO-1 AML cell viability reduction, primary screen, STK33 inhibitor project, CellTiter-Glo luminescence; inhibition, % (concentration not given with the values); NOMO-1 AML viability, 72 h; actives 7.5% (n = 37,000); in the data active = inhibition above about 80%; inconclusive = no clear call, values can overlap the other calls
# Hits are given with their value; i = inactive; ? = inconclusive; nt = no result given. An excerpt weighted towards active compounds, which were near 7.7% of everything screened.
SMILES,Hedgehog inh,PD-1 reversal,NOMO-1 viab
CC1(C)CC(=O)C2=C(C1)OC(N)=C(C(=O)OC(C)(C)C)C21C(=O)Nc2ccccc21 (stereo not drawn),i,i,i
COC(=O)c1c(C)n(CCCOC(C)C)c2c1cc(O)c1ccccc12,nt,i,i
CCC[C@H]1C[C@H]2OC(=O)c3c(cc(OC)c(OC)c3O)[C@H]2O1,i,i,i
CC1C/C=C/C2C3OC3(C)C(C)C3C(Cc4ccccc4)NC(=O)C23OC(=O)O/C=C/C(C)(O)C1=O (stereo not drawn),i,i,93.5
CN(C)C(=O)Oc1ccnc(SCc2c(F)cccc2Cl)n1,i,i,i
C=C(C)c1cc2cc(C(C)=O)c(O)cc2o1,i,nt,i
C=C(C)[C@H]1O[C@H]2CC[C@@]3(C)[C@@](O)(CC[C@H]4[C@@H]5OC(C)(C)[C@H]6C[C@@H]7C(=C)Cc8c(Cl)cc9[nH]c(c5c9c8[C@@]76O)[C@@]43C)[C@]23O[C@@H]3[C@H]1O,i,nt,115.7
CC(C)N(C(=O)CCl)c1ccccc1,70.5,nt,110.7
N#Cc1c(Cl)cccc1Cl,i,nt,i
CC1(C)C(=O)C=C[C@@]2(C)C1C[C@@H](O)[C@]1(C)C2CC[C@@]2(C)[C@H](c3ccoc3)OC(=O)[C@H]3O[C@]321 (stereo partly drawn),i,nt,i
CC(=O)NC1C(OC2OC(CC(O)C3OC(n4ccc(=O)[nH]c4=O)C(O)C3O)C(O)C(O)C2NC(=O)/C=C/CCCCCCCCCC(C)C)OC(CO)C(O)C1O (stereo not drawn),107.9,i,108.1
CCOC(=O)c1c(NC(=O)C2C(C)(C)C2(C)C)sc2c1CCC2,i,i,i
O=C(CCCN1CCC2(CC1)C(=O)N(Cc1cccc(F)c1)CN2c1ccccc1)c1ccc(F)cc1,?,nt,91.1
CN[C@@H](C)[C@@H](O)c1ccccc1,i,nt,i
Cc1nn(Cc2cccc(C(=O)Nc3ccc4oc(=O)cc(C(F)(F)F)c4c3)c2)c(C)c1Cl,nt,i,i
COc1ccc2c(c[n+](C)c3c4cc5c(cc4ccc23)OCO5)c1OC,i,i,141.8
CCN1C[C@]2(COC)CC[C@H](O)[C@]34C1[C@H](C[C@H]23)[C@@]1(O)C[C@H](OC)[C@H]2C[C@@H]4[C@@H]1[C@H]2OC(C)=O,i,nt,i
Cc1cc(Br)c(NC(=O)C2C(C)(C)C2(C)C)c(Br)c1,64.6,i,89.1
CC1OC(O[C@H]2C[C@@H](O)[C@]3(CO)[C@H]4[C@H](O)C[C@]5(C)[C@@H](C6=CC(=O)OC6)CC[C@]5(O)[C@@H]4CC[C@]3(O)C2)C(O)C(O)C1O (stereo partly drawn),i,i,98.1
c1cncc(C2=NCCC2)c1,i,i,i
Cc1ccc(NC(=O)c2cc(C)n(C(C)(C)C)n2)cc1,i,i,i
CN1CCN(c2ccc3ccccc3n2)CC1,i,i,i
CCOc1cc(CN2CCN(C(=O)COc3ccc(C)cc3)CC2)ccc1OC,i,i,i
C=C[C@@]12CN(C)[C@H]3[C@H]1[C@@]1(C(=O)Nc4ccccc41)C1CC2[C@@H]3CO1,i,nt,i
COC1=CC(=O)O[C@@H](CCc2ccc3c(c2)OCO3)C1,i,i,i
SMILES,Hedgehog inh,PD-1 reversal,NOMO-1 viab
CC(C)NCC(O)c1ccc(N)c(C#N)c1 (stereo not drawn),i,nt,i
Cc1c(O)c(C(=O)O)c(O)c2c1[C@H](C)[C@@H](C)OC2=O,i,i,i
CC[C@H]1CN2CC[C@H]1C[C@@H]2[C@@H](O)c1ccnc2ccc(OC)cc12,i,i,i
C[C@H]1O[C@@H](O[C@H]2C[C@@H](O)[C@]3(CO)C4C(CC[C@]3(O)C2)[C@@]2(O)CC[C@H](C3=CC(=O)OC3)[C@@]2(C)C[C@H]4O)[C@@H](O)[C@@H](O)[C@H]1O (stereo partly drawn),i,i,121.0
CCC1=CC2CN3CCc4c([nH]c5ccccc45)[C@@](C(=O)OC)(C2)[C@@H]13,i,i,i
CC(=O)Oc1ccc(/C=C/c2cc(OC(C)=O)cc(OC(C)=O)c2)cc1,i,nt,87.7
N#CC(O[C@@H]1O[C@H](CO)[C@@H](O)[C@H](O)[C@H]1O)c1ccccc1 (stereo partly drawn),i,i,i
CC[C@@H](CO)NC(=O)[C@@H]1C=C2c3cccc4c3c(cn4C)C[C@H]2N(C)C1,nt,i,i
CCCC(=O)O[C@@H]1[C@@H](C)[C@@]2(O)[C@@H](C=C(CO)C[C@]3(O)C(=O)C(C)=C[C@@H]23)[C@@H]2C(C)(C)[C@]12OC(=O)CCC,69.7,i,i
CC(C)(O)CCC(=O)[C@](C)(O)[C@H]1[C@H](O)C[C@@]2(C)[C@@H]3CC=C4C(C=C(O[C@@H]5O[C@H](CO)[C@@H](O)[C@H](O)[C@H]5O)C(=O)C4(C)C)[C@]3(C)C(=O)C[C@]12C (stereo partly drawn),i,i,i
COc1ccc2c(c1OC)CN1CCc3cc4c(cc3C1C2)OCO4 (stereo not drawn),i,nt,i
COC[C@H]1OC(=O)c2coc3c2[C@@]1(C)C1=C(C3=O)[C@@H]2CCC(=O)[C@@]2(C)C[C@H]1OC(C)=O,i,i,89.8
COC(=O)[C@@]12C(=O)C(C)C(=O)[C@]1(C)C(C)=C[C@H]1[C@]3(C=O)CC[C@H](OC(C)=O)C(C)(C)[C@H]3CC[C@@]12C (stereo partly drawn),i,nt,nt
CC1=C2C[C@H]3[C@@H](CC=C4C[C@@H](O)CC[C@@]43C)[C@@H]2CC[C@]12O[C@@H]1C[C@H](C)CN[C@H]1[C@H]2C,88.9,nt,i
CC1(C)C(C(=O)Nc2ccccc2C#N)C1(C)C,i,i,i
C[C@]12C=CC(=O)C=C1CC[C@@H]1C2CC[C@]2(C)C(=O)CCC12 (stereo partly drawn),i,i,i
Cc1cc(C(F)F)n2nc(C(=O)Nc3ccc4c(C(F)(F)F)cc(=O)oc4c3)nc2n1,nt,i,i
CN1CCc2nc3sc(C(=O)C(C)(C)C)c(N)c3cc2C1,?,i,122.0
CCCC(C)n1[nH]c(=O)c2c1NC(=O)CSC2c1cccc([N+](=O)[O-])c1 (stereo not drawn),nt,i,i
CCc1cccc(C)c1N(C(=O)CCl)C(C)COC (stereo not drawn),i,nt,i
O=c1[nH]c2ccccc2n1C1CCN(CCCC(c2ccc(F)cc2)c2ccc(F)cc2)CC1,72.8,nt,115.6
C/C=C(\C)C(=O)OC1C(C)=C2C(C1OC(=O)CCCCCCC)C(C)(OC(C)=O)CC(OC(=O)CCC)C1(O)C2OC(=O)C1(C)O (stereo not drawn),101.4,i,120.4
CCC1(C)CC(=O)NC(=O)C1,i,i,i
CC1=CC(=O)C2=C(C)C[C@H](O)[C@@H]3[C@H](OC(=O)[C@H]3C)[C@H]12,i,nt,i
COCc1cc(OC(=O)N(C)C)nc(-c2ccncc2)n1,nt,i,i
C[C@@H]1O[C@@H](O[C@H]2C[C@@H](O)[C@]3(CO)C4C(CC[C@]3(O)C2)[C@@]2(O)CC[C@H](C3=CC(=O)OC3)[C@@]2(C)C[C@H]4O)[C@H](O)[C@H](O)[C@H]1O (stereo partly drawn),i,nt,106.9
CN1C[C@H](CNC(=O)OCc2ccccc2)C[C@@H]2c3cccc4c3c(cn4C)C[C@H]21,i,nt,103.9
